Consider 17 compounds from PubChem BioAssay.

Where “and” joins values, the source holds several entries; their conditions need not be identical. Equal entries are not always repeated. Results filed as inconclusive are left out. Calls of active or inactive are those of the source.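 The calls were made as follows, unless noted: active = at least 20% inhibition of 6-phosphogluconate dehydrogenase activity; inactive = the rest.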

Assay [1] can be described thus: hESC survival regulators, cell-based (AID 493140; call rule not given here;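 also: cells exposed to compounds for four days before counting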). The conditions noted are these: human embryonic stem cell survival screen; stronger effect = higher value.
A short description of assay [2]: liver-stage malaria parasite growth inhibition, primary screen, cell-based, HepG2, luciferase luminescence, HepG2 viability (AID 624349; in the data active = parasite load remaining mostly below about 12%, no sharp cut-off; inactive = mostly above about 10%;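 also: 100% = mean of DMSO negative control wells on the same plate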). The conditions noted are these: P. berghei liver stage in HepG2, luciferase luminescence, concentration not given here; parasite load remaining: stronger effect = lower value; viability: measured here: HepG2 viability without parasites.
Assay [3] addresses 6-phosphogluconate dehydrogenase, decarboxylating (Homo sapiens) (UniProt P52209). The experiment in a line: 6PGD enzyme inhibitors, primary screen, biochemical, human, recombinant enzyme, NADPH absorbance (AID 1159550). The note with it: recombinant 6PGD, NADPH absorbance 341 nm; at 10 µM; stronger effect = higher value.
In assay [4] the target is NAD(+) hydrolase SARM1 (Homo sapiens) (UniProt Q6SZW1). The experiment in a line: SARM1 TIR NADase inhibitors, cell lysate, NAD-Glo luminescence (AID 1508614;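 active = compound whose remaining NAD level is above about 45 nM, limit read from the data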;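 also: higher remaining NAD means stronger inhibition of SARM1 NADase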). The note with it: SAM-TIR HEK293T lysate NADase, at 1 µM, stronger effect = higher value.
NAD(+) hydrolase SARM1 (Homo sapiens), sequence (Q6SZW1 whole entry, looked up, the tested form may be a part): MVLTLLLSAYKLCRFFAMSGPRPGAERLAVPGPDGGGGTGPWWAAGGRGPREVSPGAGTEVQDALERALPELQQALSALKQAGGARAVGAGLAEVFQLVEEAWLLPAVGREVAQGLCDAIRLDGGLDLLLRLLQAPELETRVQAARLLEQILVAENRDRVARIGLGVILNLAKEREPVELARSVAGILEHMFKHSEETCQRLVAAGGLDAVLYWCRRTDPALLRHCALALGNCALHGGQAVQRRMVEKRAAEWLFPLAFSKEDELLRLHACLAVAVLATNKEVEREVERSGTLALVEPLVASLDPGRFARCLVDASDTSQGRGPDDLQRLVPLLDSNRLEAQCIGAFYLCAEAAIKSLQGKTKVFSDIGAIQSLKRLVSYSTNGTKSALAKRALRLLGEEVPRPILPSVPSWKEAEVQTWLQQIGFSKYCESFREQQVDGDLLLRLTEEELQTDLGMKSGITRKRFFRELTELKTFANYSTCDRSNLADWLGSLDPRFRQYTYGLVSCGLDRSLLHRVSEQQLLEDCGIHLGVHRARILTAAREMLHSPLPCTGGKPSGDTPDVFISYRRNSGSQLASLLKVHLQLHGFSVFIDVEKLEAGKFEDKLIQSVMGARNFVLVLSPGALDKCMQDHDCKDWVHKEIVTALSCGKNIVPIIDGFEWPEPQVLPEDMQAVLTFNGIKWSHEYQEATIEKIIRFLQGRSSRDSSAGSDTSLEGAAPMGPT
In assay [5] the target is Mitogen-activated protein kinase 7 (Homo sapiens) (UniProt Q13164). The experiment in a line: ERK5 transactivation activators in reporter cells, primary screen, cell-based, HTS (AID 1508626;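 active = luciferase signal above three times the same-plate solvent-only control wells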;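 also: luciferase driven by Gal4-ERK5 fusion binding five Gal4 sites before minimal TATA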). The note with it: HeLa Gal4-ERK5 transactivation, 18 h, at 5 µM, stronger effect = higher value.
Mitogen-activated protein kinase 7 (Homo sapiens), sequence (Q13164 whole entry, looked up, the tested form may be a part): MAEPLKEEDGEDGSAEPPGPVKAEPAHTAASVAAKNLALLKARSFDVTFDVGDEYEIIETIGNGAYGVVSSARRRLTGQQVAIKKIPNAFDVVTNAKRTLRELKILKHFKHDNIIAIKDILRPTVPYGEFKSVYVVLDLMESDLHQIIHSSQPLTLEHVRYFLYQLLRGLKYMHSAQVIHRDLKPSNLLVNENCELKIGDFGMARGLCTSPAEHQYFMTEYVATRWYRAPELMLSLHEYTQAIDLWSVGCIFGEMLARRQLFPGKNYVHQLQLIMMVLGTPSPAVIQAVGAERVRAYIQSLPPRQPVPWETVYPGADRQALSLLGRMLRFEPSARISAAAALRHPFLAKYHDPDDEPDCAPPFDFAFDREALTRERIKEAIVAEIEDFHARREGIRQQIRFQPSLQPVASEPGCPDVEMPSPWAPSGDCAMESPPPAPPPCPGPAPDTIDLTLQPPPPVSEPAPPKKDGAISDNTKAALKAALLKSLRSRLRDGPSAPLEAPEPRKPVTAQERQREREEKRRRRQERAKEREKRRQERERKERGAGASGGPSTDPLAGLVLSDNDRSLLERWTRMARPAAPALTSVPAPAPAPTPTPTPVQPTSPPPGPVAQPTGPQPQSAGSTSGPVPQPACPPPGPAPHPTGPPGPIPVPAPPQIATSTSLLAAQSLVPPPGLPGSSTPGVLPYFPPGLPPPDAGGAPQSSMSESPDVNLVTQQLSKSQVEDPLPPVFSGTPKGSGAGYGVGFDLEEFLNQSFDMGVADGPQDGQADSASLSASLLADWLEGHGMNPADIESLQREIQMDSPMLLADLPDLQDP
The nature of assay [6]: sensitizers of A549 cells to miR-34 induction, primary screen, imaging, A549 dox-inducible miR-34, nuclei and caspase counts (AID 1347080;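 active = compounds whose cell count with miR-34 switched on is under 0.7 times the count with it off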). The note with it: A549 miR-34 inducible, Hoechst nuclei count, 48 h.
Assay [7] in a line: circadian clock period modulators, cell-based, LOPAC library, luminescence reporter (AID 2774; call rule not given here;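 also: values are relative to mean of DMSO wells on each plate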). The conditions noted are these: circadian reporter cells, at 7 µM, actives lie on both sides.
Assay [8] is described as follows: viability rescue of complex I mutant cybrids, primary screen, cell-based, galactose medium, ATP luminescence (AID 1645843;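 active = z-score of at least 1.8 in each of two replicates, scored against plate mean and spread of sample wells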;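 also: positive z means more ATP and so rescue of galactose-driven cybrid death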). The conditions noted are these: complex I mutant cybrid cells, 72 h, stronger effect = higher value.
Assay [9] has as its target ATP-dependent translocase ABCB1 (Homo sapiens) (UniProt P08183). As to the kind of experiment: MDR1 (ABCB1) efflux transporter inhibition, cell-based (AID 377; in the data active = fluorescence slope change above about 50%). The note with it: MDR1-expressing cells, fluorescent substrate accumulation slope; stronger effect = higher value; concentration not given here.
The nature of assay [10]: polyglutamine-triggered caspase-3 activation inhibitors, cell-based (AID 1583). The note with it: polyglutamine-induced caspase-3 activation, cell assay; stronger effect = higher value;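 tested at 10 µM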.
Assay [11] can be described thus: suppressors of polyQ aggregation in yeast, 75Q-TubU reporter (AID 1593). The conditions noted are these: Yeast 75Q polyglutamine aggregation reporter.
Assay [12] is described as follows: inhibitors of mitochondrial cytochrome c release, biochemical, purified mitochondria (AID 1603).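 Also: mouse liver mitochondria challenged with calcium chloride; signal normalized to the plate average as 100%.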 The conditions noted are these: stronger effect = lower value.
The nature of assay [13]: inhibitors of polyQ protein aggregation (AID 1604). The note with it: polyglutamine-induced protein aggregation inhibition assay; stronger effect = higher value; tested at 2.5 µM.
A short description of assay [14]: enhancers of glutamate uptake in motor neurons, MN-1 cell line (AID 1612).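 Also: tested at 1 µM final; 0% = mean of DMSO vehicle wells on each plate; positive means more glutamate uptake than control and negative means less.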 The conditions noted are these: MN-1 motor neuron cells, stronger effect = higher value.
The nature of assay [15]: reducers of polyQ inclusions in PC12 cells, cell-based, NGF-treated PC12, GFPQ80 (AID 1614).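 Also: lower means fewer inclusions and 0 means no inclusions at all.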 The note with it: PC12 NGF-treated GFP-polyQ80 inclusion reduction.
Assay [16] can be described thus: suppressors of polyglutamine aggregation in yeast, 75Q-TubH (AID 1616). The conditions noted are these: S. cerevisiae 75Q-TubH polyglutamine aggregation suppression; stronger effect = higher value.
A short description of assay [17]: survival rescue of mitochondrial mutant cells in low glucose, primary screen, MELAS cybrids, Rieske KO mouse fibroblasts, CellTiter-Glo (AID 1508586;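 active = mean z-score across replicates of 1.96 or higher in either the MELAS or the Rieske mutant cell line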;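 also: z relative to plate mean and SD of compound and empty wells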).
Setting [18] is: stronger effect = lower value, cell number ratio, induced over uninduced.
Setting [19] is: measured here: relative caspase fold change +Dox/-Dox.
The mark [20] stands for this setting: measured here: total cells with miR-34 induction, stronger effect = lower value.
Setting [21] is: measured here: total cells without miR-34 induction.

6-phosphogluconate dehydrogenase, decarboxylating (Homo sapiens), sequence (P52209 whole entry, looked up): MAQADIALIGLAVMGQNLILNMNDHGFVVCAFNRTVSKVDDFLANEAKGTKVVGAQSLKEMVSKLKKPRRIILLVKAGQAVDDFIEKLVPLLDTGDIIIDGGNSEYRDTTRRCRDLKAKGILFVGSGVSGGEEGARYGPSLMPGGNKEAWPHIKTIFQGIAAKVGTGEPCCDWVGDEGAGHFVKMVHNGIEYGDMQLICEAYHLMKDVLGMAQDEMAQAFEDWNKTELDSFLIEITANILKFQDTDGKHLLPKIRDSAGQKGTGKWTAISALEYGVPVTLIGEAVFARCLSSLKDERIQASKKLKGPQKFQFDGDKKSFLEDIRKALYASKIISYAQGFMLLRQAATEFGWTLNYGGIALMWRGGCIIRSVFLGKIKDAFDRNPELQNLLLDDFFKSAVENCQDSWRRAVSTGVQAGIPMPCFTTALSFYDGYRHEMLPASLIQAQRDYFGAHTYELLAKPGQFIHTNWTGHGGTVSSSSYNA
ATP-dependent translocase ABCB1 (Homo sapiens), sequence (P08183 whole entry, looked up): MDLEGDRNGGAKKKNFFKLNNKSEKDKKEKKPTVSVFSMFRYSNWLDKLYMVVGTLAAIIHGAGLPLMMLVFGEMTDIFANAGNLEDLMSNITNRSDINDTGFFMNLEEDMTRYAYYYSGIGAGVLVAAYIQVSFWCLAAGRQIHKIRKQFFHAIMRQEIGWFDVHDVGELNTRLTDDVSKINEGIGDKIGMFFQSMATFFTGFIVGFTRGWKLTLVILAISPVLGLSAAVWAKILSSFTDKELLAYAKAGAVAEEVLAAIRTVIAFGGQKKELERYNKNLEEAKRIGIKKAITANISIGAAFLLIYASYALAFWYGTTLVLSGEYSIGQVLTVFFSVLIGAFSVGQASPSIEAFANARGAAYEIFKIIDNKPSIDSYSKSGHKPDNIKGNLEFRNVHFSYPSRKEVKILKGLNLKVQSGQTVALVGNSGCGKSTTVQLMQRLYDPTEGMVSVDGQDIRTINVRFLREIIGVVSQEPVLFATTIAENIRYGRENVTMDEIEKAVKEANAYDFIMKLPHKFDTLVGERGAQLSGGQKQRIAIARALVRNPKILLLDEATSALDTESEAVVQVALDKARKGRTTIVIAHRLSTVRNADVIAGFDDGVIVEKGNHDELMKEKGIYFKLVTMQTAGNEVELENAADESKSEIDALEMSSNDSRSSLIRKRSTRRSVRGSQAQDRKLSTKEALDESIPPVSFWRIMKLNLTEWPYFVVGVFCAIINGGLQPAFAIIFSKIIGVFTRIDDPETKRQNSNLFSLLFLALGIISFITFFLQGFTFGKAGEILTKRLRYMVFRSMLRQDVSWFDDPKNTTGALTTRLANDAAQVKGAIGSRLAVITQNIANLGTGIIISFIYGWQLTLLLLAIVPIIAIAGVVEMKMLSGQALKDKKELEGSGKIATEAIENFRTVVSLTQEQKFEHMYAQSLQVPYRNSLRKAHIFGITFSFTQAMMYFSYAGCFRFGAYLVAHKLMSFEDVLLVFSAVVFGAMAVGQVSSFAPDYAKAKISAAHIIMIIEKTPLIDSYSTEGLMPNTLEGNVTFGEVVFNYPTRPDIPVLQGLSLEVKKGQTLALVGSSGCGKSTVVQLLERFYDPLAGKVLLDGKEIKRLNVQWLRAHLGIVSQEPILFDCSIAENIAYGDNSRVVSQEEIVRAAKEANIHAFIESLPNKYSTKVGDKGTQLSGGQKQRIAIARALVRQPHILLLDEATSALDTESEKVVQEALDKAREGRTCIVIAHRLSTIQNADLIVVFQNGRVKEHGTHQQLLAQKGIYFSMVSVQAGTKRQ

As usually defined, the viability is a read-out of living cells in per cent, often relative to untreated cells. One may read the inhibition as the drop in the measured response relative to a control, in per cent. On to `CC(=O)O[C@H]1C[C@@]2(C)[C@@H](C[C@@H](O)[C@H]3[C@@]4(C)CC[C@@H](O)[C@@H](C)[C@@H]4CC[C@@]32C)/C1=C(\CCC=C(C)C)C(=O)O`, for which, in [1], the survival was 5.08 (inactive). Further, in assay [2], the parasite load remaining is 64.8% (inactive) and the viability was 78.6%. Further, the inhibition in assay [3] is 4.42% (inactive). For the same compound, the remaining NAD in assay [4] was 10 nM (inactive). Further, the luciferase signal in assay [5] was 128 AU (inactive).
`CC12CC[C@H](CC1=O)C2(C)C`: in assay [2], the parasite load remaining was 74.1% (inactive) and 58.3% (inactive). For the same compound, in assay [2], the viability was 75% and 94.1%. The inhibition in [3] is 13.3% (inactive). The fold change was 0.849 (inactive) in [6] (setting [18]) and 0.856 in [6] (setting [19]). The cell count in assay [6] (setting [20]) amounted to 10900; in [6] (setting [21]) it was 12800.
On to `CO/N=C(\C(=O)N[C@@H]1C(=O)N2C(C(=O)O)=C(CSc3nc(=O)c(O)nn3C)CSC12)c1csc(N)n1` (stereo not given in full), for which the period change in assay [7] is 0.08 h (inactive). Besides, the inhibition in [3] is -13.8% (inactive). Moreover, the fold change is 1.02 (inactive) in [6] (setting [18]) and 1.74 in assay [6] (setting [19]). Further, the cell count in [6] (setting [20]) was found to be 10200; in assay [6] (setting [21]), 9980. Further, the z-score in [8] is 0.175 (inactive).
Turning to `CC(C)CCC[C@@H](C)[C@H]1CC[C@H]2[C@@H]3CC=C4C[C@@H](O)CC[C@]4(C)[C@H]3CC[C@]12C`, the inhibition in assay [3] is 2.5% (inactive). In [4], the remaining NAD is 10 nM (inactive). The luciferase signal in assay [5] was 52 AU (inactive).
Take `CN[C@@H]1[C@H](O[C@H]2[C@H](O[C@H]3[C@H](O)[C@@H](O)[C@H](N=C(N)N)[C@@H](O)[C@@H]3N=C(N)N)O[C@@H](C)[C@]2(O)CO)O[C@@H](CO)[C@H](O)[C@H]1O`: the inhibition in assay [3] was -14.8% (inactive). Further, the remaining NAD in assay [4] is 10 nM (inactive). The luciferase signal in [5] was 68 AU (inactive).
For `CC1=CC(=O)C2=C(C)CC[C@@H]3[C@H](OC(=O)[C@H]3C)[C@@H]12`, the survival in assay [1] is 21.9 (inactive). Besides, the parasite load remaining in assay [2] was 69.2% (inactive). Also, the viability in assay [2] worked out at 75.3%. The inhibition in [3] was -50% (inactive). Also, the fold change in assay [6] (setting [18]) is 0.934 (inactive); in [6] (setting [19]), 0.653. Further, the cell count in assay [6] (setting [20]) was 9100; in assay [6] (setting [21]), 9750. Moreover, in assay [5], the luciferase signal is 76 AU (inactive).
On to `CC(C)c1c(O)ccc2c1CC[C@H]1C(C)(C)CCC[C@]21C`, for which the inhibition in assay [3] was -7.32% (inactive). Moreover, in assay [5], the luciferase signal is 20 AU (inactive).
In the case of `CC[C@@H](C(=O)[C@@H](C)[C@@H](O)[C@H](C)CCc1ccc(C)c(O)c1C(=O)O)[C@H]1O[C@](CC)([C@H]2CC[C@](O)(CC)[C@H](C)O2)C[C@@H]1C`, the parasite load remaining in assay [2] is -0.295% (active). In addition, the viability in assay [2] was determined as 110%. The inhibition in [3] was -6.18% (inactive). Moreover, the fold change in assay [6] (setting [18]) is 1.02 (inactive); in assay [6] (setting [19]), 1.03. The cell count was 2440 in assay [6] (setting [20]) and 2390 in [6] (setting [21]). Further, in [5], the luciferase signal was 44 AU (inactive).
`C[C@@H]1O[C@@H](O[C@H]2[C@H](Oc3cc(O)c4c(c3)O[C@H](c3ccc(O)cc3)CC4=O)O[C@H](CO)[C@@H](O)[C@@H]2O)[C@H](O)[C@H](O)[C@H]1O`: in assay [9], the fluorescence slope change was 21.6% (inactive). Also, the inhibition in assay [10] was -1.5%; in assay [3], 4.72% (inactive). Further, the score in assay [11] was 1.92. The cytochrome c release ratio in assay [12] is 1.05. The inhibition of aggregation in [13] amounted to 82.5%. Besides, the glutamate uptake change in assay [14] came to 6.96%. In [15], this compound gave an inclusion score of 2. This compound yielded an aggregation suppression score in [16] of 1.02. The survival in [1] was 7.67 (inactive). Further, in [2], the parasite load remaining was 153% (inactive) and 66.6% (inactive). For the same compound, in [2], the viability is 111% and 77.6%. Further, the results for the fold change in [6] (setting [18]) and in assay [6] (setting [19]) were 0.866 (inactive) and 1.55, respectively. The cell count turned out to be 9380 in assay [6] (setting [20]) and 10800 in assay [6] (setting [21]). The luciferase signal in assay [5] was 60 AU (inactive).
On to `C1CCN2C[C@@H]3C[C@H](CN4CCCC[C@@H]34)[C@H]2C1`, for which the parasite load remaining in assay [2] was 83.5% (inactive). Besides, the viability in assay [2] worked out at 82.9%. Besides, the inhibition in assay [3] was 11% (inactive). Moreover, the figures for the fold change in assay [6] (setting [18]) and in assay [6] (setting [19]) were 0.85 (inactive) and 3.93, respectively. In addition, the cell count came to 10700 in [6] (setting [20]) and 12500 in assay [6] (setting [21]). The luciferase signal in assay [5] was 68 AU (inactive).
Take `COC(=O)[C@H]1[C@H]2C[C@H]3c4[nH]c5ccccc5c4CCN3C[C@@H]2CC[C@@H]1O`: in assay [9], the fluorescence slope change is 53.3% (active). Also, the survival in assay [1] is 13.8 (inactive). The parasite load remaining in [2] is 108% (inactive) and 79.2% (inactive). In addition, the viability in assay [2] was 116% and 77.6%. Further, in assay [3], the inhibition is 7.89% (inactive). Moreover, the fold change in [6] (setting [18]) was 0.836 (inactive); in [6] (setting [19]) it was 1.95. Further, the values for the cell count in assay [6] (setting [20]) and in assay [6] (setting [21]) were 8660 and 10400, respectively. Further, the luciferase signal in [5] was 44 AU (inactive).
Consider `CCCCCC(=O)O[C@]1(C(C)=O)CC[C@H]2[C@@H]3CCC4=CC(=O)CC[C@]4(C)[C@H]3CC[C@@]21C`, for which, in assay [3], the inhibition was -2.17% (inactive). Also, the remaining NAD in assay [4] is 10 nM (inactive). The luciferase signal in assay [5] was 44 AU (inactive).
Regarding `NC[C@@H]1O[C@H](O[C@H]2[C@@H](O)[C@H](O[C@@H]3[C@@H](O)[C@H](N)C[C@H](N)[C@H]3O[C@H]3O[C@H](CO)[C@@H](O)[C@H](O)[C@H]3N)O[C@@H]2CO)[C@H](N)[C@@H](O)[C@@H]1O`, the inhibition in [3] was -8.11% (inactive). Moreover, in [4], the remaining NAD was 10 nM (inactive). Moreover, the luciferase signal in assay [5] is 80 AU (inactive).
In the case of `C=C1C[C@]23C[C@@]1(O)CC[C@H]2[C@@]12C=C[C@H](O)[C@@](C)(C(=O)O1)[C@H]2[C@@H]3C(=O)O`, in assay [1], the survival was 1.25 (inactive). Also, the parasite load remaining in [2] was 101% (inactive). In addition, the viability in [2] is 80.4%. Further, in assay [3], the inhibition is -0.284% (inactive). Moreover, the figures for the fold change in assay [6] (setting [18]) and in assay [6] (setting [19]) were 0.973 (inactive) and 0.674, respectively. Moreover, the cell count in [6] (setting [20]) was found to be 8110; in assay [6] (setting [21]), 8340. Besides, the luciferase signal in assay [5] is 40 AU (inactive).
With `CO[C@H]1C[C@H](O[C@@H]2/C(C)=C/C[C@@H]3C[C@@H](C[C@]4(CC[C@H](C)[C@@H](C5CCCCC5)O4)O3)OC(=O)[C@@H]3C=C(C)/C(=N/O)[C@H]4OC/C(=C\C=C\[C@@H]2C)[C@]43O)O[C@@H](C)[C@@H]1O`, in assay [3], the inhibition is -18% (inactive). Besides, the remaining NAD in assay [4] is 23 nM (inactive). The luciferase signal in assay [5] is 36 AU (inactive).
Turning to `CN1[C@@H]2CC[C@H]1CC(OC(c1ccccc1)c1ccccc1)C2` (stereo not given in full), the inhibition in assay [3] was 13.6% (inactive). The z-score is -0.23 (inactive) in [17] (MELAS cybrid survival, CellTiter-Glo 48 h, stronger effect = higher value) and 0.0522 in assay [17] (Rieske KO mouse fibroblast survival, CellTiter-Glo 72 h). The luciferase signal in assay [5] was 52 AU (inactive).
Regarding `C[C@@H]1O[C@@H](OC[C@H]2O[C@@H](Oc3c(-c4ccc(OCCO)c(OCCO)c4)oc4cc(OCCO)cc(O)c4c3=O)[C@H](O)[C@@H](O)[C@@H]2O)[C@H](O)[C@H](O)[C@H]1O`, the inhibition in assay [3] was -5.09% (inactive). Besides, the remaining NAD in assay [4] was 10 nM (inactive). Also, the luciferase signal in [5] is 72 AU (inactive).
